# Screening results as filed in PubChem BioAssay.
# An excerpt weighted towards active compounds, which were near 2.4% of everything screened.
# D2 ag-1: agonists of human D2 dopamine receptor (beta-arrestin); DiscoveRx PathHunter D2 beta-arrestin, luminescence, 90 min; 100% = 57 uM dopamine signal; 360,000 tested, 0.084% active; activation, % (no concentration beside the values); P14416; AID 624465; in the data active means activation above about 40%; inconclusive means between about 15% and that limit
#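 DiscoveRx PathHunter D2 beta-arrestin cells (2,100/well) attached overnight, then compound-stimulated 90 min at 37 C in HBSS/10 mM HEPES/0.1% Tween-20 buffer; beta-galactosidase complementation read by luminescence after 1 h at ambient temperature. Dopamine 57 uM final (EC100) as control.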
# D2 ag-2: D2 dopamine receptor (human) agonism. 340,000 tested, 0.53% active. HEK293 T-REx D2 cells, calcium flux agonist mode. AID 485358. activation, % at 2 µM. P14416;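 active means activation over 3 SD above normal in the single-dose calcium agonist read, cut at about 30% in these data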; further: 0% is about no effect
#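 Tetracycline-induced HEK293 T-REx cells with force-coupled D2 receptor, plated overnight at 30 C, loaded with no-wash calcium dye. After a 10 s baseline, compound was pin-added and calcium flux read kinetically for 180 s; calcium rises flagged agonists.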
# D2 antag: D2 dopamine receptor (human) antagonism. HEK293 TREx D2 cells, calcium flux, dopamine EC80. inhibition, % at 10 µM. 340,000 tested, 2% active. AID 485344; in the data active means inhibition above about 30%; inactive means below that, where a call was filed; further: 0% is about no effect
#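 Tetracycline-induced HEK293 TREx cells expressing D2 receptor forced-coupled to calcium signalling, loaded with no-wash calcium dye. Compounds added and calcium flux read 180 s, then dopamine added at EC80 and read a further 180 s.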
# D2 PAM-1: human D2 receptor positive allosteric modulation | P14416 | DiscoveRx D2 beta-arrestin cells, luminescence, 90 min; 100% = 57 uM dopamine signal | potentiation, % (concentration not given with the values) | 360,000 tested, 0.23% active; in the data active means potentiation above about 50%; inconclusive means mostly about 30% to 49%
#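 PathHunter beta-arrestin assay in DiscoveRx D2 cells. Compounds were added with an EC20 of dopamine (50 nM final) for 90 min at 37 deg C. Luminescence was read 1 h after detection reagent, with 57 uM dopamine as the EC100 control.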
# D2 PAM-2: D2 dopamine receptor (human) potentiation. HEK293 T-REx D2, calcium flux, EC20 dopamine potentiation. potentiation, % at 10 µM. P14416. 340,000 tested, 0.34% active;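 active means potentiation over 3 SD above the plate norm, cut at about 30% in these data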; further: 0% is about no effect
#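 Primary screen. Calcium kinetics in induced HEK293 T-REx D2 cells: compound pre-addition 180 s, EC20 dopamine, 180 s more.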
# D3 arrestin ag: activates human D3 dopamine receptor beta-arrestin recruitment; shares compounds with D2 ag-2; DiscoveRx D3 beta-arrestin cells, luminescence, 90 min; Potency, µM (highest dose often 76.9 µM), without a hit: at the highest dose activation, actives largely listed as activators; 2,300 tested, 4% active; AID 720506;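 further: potency means the concentration at half of the fitted maximal effect; 100% = dopamine control response; nearly all actives have a fitted effect of over 70% in size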
# Target sequence (P35462 whole entry, looked up): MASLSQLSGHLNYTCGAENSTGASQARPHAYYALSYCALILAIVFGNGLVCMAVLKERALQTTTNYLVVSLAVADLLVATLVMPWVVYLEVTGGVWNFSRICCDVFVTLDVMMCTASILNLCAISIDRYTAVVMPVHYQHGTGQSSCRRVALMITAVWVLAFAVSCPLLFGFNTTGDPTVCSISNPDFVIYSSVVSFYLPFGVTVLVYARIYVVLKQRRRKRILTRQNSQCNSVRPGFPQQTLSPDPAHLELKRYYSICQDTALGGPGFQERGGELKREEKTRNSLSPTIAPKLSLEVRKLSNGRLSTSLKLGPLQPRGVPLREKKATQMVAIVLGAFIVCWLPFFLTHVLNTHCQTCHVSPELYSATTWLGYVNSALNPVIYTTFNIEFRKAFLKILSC
# D2 ag-3: D2 receptor agonism, beta-arrestin counterscreen. AID 720507. 2,300 tested, 5.9% active. Potency, µM (titrated, usually from 76.9 µM), inactives show top-dose activation, actives largely listed as activators. DiscoveRx PathHunter D2 beta-arrestin, luminescence, 90 min; response scale: percent relative to full dopamine signal. shares compounds with D2 ag-2; further: potency means the concentration at half of the fitted maximal effect; % of control where 0% means no effect; nearly all actives have a fitted effect of over 70% in size
# Starred values were filed as active, the others as inactive; ? = inconclusive; . = not tested or not shown; ! = a repeat was not active. Unless noted, the call rests on the fitted dose curve; in most records, active means well fitted activation curve with a large enough effect; inconclusive means small, poorly fitted or top-dose-only effect; inactive means flat fitted curve, though single readings scatter.
SMILES,D2 ag-1,D2 ag-2,D2 antag,D2 PAM-1,D2 PAM-2,D3 arrestin ag,D2 ag-3
C/C(=N\Nc1ccc(S(=O)(=O)Nc2ccccc2)cc1[N+](=O)[O-])c1ccncc1,.,.,.,.,20.9,.,.
COc1ccc(C)cc1NC(=S)N1CCN(c2ccccn2)CC1,-1.3,56.6*,-3.4,-0.2,-22.6,-3.5%,-0.5%
Cc1cccc(OCC(O)CN2CCN(c3ccccn3)CC2)c1C (stereo not given),?,72.1*,78.2*,-21.2,-21.2,21.2%,?
Cn1c(=NC(=O)COc2ccccc2)sc2cccc(F)c21,-0.9,1.5,3.1,0.4,-6.0,-4.0%,-2.3%
CCN(CC)CCSc1nnc2c3ccccc3n(Cc3ccccc3)c2n1,-4.6,-0.1,60.3*,-26.0,-12.9,-10.1%,-5.7%
O=C(Nc1ccc(OC(F)(F)F)cc1)c1cnc2n(c1=O)CCS2,-3.4,0.4,-4.0,-3.0,6.4,.,.
OC1(CNCc2ccccc2)C2CC3CC(C2)CC1C3 (stereo not given),0.8,49.4*,56.5*,-14.4,-19.0,-16.5%,3.9%
CC(=O)c1ccc(OCC(O)CN2CCN(c3ccc(F)cc3)CC2)cc1 (stereo not given),8.8,83.2*,16.6,-16.0,-48.6,19.8%,23.5%
Cn1c(=O)cc(SCC(=O)NCCCN2CCN(c3ccccc3F)CC2)c2ccccc21,?,75.5*,91.6*,-2.9,-23.2,16.5%,?
COc1ccc(C)cc1NC(=O)N1CCN(c2cc(-c3noc(C)n3)ccc2C)CC1,.,.,.,.,-3.5,.,.
CC(C)/C=C/CN1CCC(Oc2ccc(C(=O)N3CCCC3)cc2)CC1,.,.,.,.,.,-7.4%,-0.2%
Cc1nnc(N2CCC(C(=O)NCc3ccc(F)cc3)CC2)c2nn(-c3ccc(Cl)cc3)c(C)c12,.,-1.0,.,.,4.6,.,.
Oc1ccc(N2CCN(Cc3ccc(OCCCN4CCCCC4)cc3)CC2)cc1,46.7*,71.6*,91.3*,5.2,-29.4,?,4.47µM*
CCCCOC(=O)c1ccc(NC(=O)c2cnc3n(c2=O)CCS3)cc1,0.5,-0.3,4.4,13.5,-0.7,9.6%,16.7%
CCC(=O)c1ccc(OCC(O)CN2CCN(c3ccc(F)cc3)CC2)cc1 (stereo not given),0.4,7.3,30.6*,-8.0,-5.7,?,18.4%
COc1ccc(CN([C@H](CO)CC(C)C)S(=O)(=O)N(Cc2ccccc2)[C@H](CO)CC(C)C)cc1,1.2,.,.,-7.1,.,.,.
COc1cccc2c1cc1c(=O)n(CC(=O)N3CCC(C)CC3)nc(C)n12,?,.,.,12.5,-8.9,-4.3%,?
O=C1CN(C(=O)COC(=O)c2cccs2)c2ccccc2N1,-5.3,-1.0,16.4,-0.5,16.0,.,.
O=C(Cc1cccc(NC(=O)C2CCN(C(=O)C3CC3)CC2)c1)Nc1cccc(C(=O)N2CCCC2)c1,1.8,0.8,2.2,9.6,4.4,-3.8%,-4.7%
Cc1cc(NC(=O)c2ccc3c(c2)OCO3)ccc1NC(=O)c1ccco1,-2.6,-0.7,-11.4,0.9,-9.4,.,.
COc1cc(NC(=O)CCc2nnc3ccc(NCc4ccco4)nn23)cc(OC)c1,-1.3,51.7*,3.5,0.1,0.8,10.8%,15.0%
O=C(NCc1n[nH]c(=O)c2ccccc12)C1CC(=O)N(c2ccc(Cl)cc2)C1 (stereo not given),-2.0,5.2,-13.5,4.8,-7.1,-17.8%,-2.7%
CC(C)c1nn2c(=O)cc(COC(=O)c3ccco3)nc2s1,.,.,.,.,3.5,.,.
[O-]/C(=C(\C(=S)Nc1ccccc1F)[n+]1ccccc1)c1ccc(OC(F)F)cc1,-2.9,0.4,-7.5,-4.9,1.2,.,.
CC(C)(C)OC(=O)N1CCC(NC(=O)c2nc[nH]c2C(=O)N2CCc3ccccc3C2)CC1,-1.3,.,.,-6.6,.,-3.0%,-2.5%
